The whole screen tested about 2,200 compounds, of which about 1,200 (55%) were called active. The limit is not given here; nearly all actives have IC50 up to about 92 µM. The set was probably picked from earlier hits. The list shows a part of the results.
assay: counter assay for TAg ATPase ADP read-out – biochemical, ADP-Hunter, fluorescence, counter-screen (AID 2501); conditions: series mostly up to 100 µM; inhibition: at the top concentration;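 also: purified T antigen ATPase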;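 as to inhibition: 0% = enzyme with vehicle and 100% = reference inhibitor wells; higher means more inhibition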

SMILES | inhibition | IC50
O=C(CCN1C(=O)C2CCCCC2C1=O)N1CCN(S(=O)(=O)c2cccc(F)c2)CC1 (stereo unspecified) | -19.8% (inactive) | –
CCn1cc(CN2CCC(n3nccc3NC(=O)c3ccccc3OC)CC2)cn1 | 10.8% (inactive) | –
N#CC1=C(S)N(c2ccccc2)C(c2ccc(-c3ccc(Cl)c(Cl)c3)o2)NC1=O (stereo unspecified) | 24.3% (inactive) | –
CC(C)=CCc1c(O)c(CC=C(C)C)c2c(c1O)-c1cc(O)c(O)cc1CC2 | 9.25% (inactive) | –
CCOc1cc(NS(=O)(=O)c2ccc(NC(C)=O)cc2)c(OCC)cc1NC(=O)c1cccs1 | – | 7.08 µM (active)
C/C(=N\NC(=O)Cn1cc([N+](=O)[O-])cn1)c1ccc(O)cc1 | – | 10.7 µM (active)
COc1ccc(C(C)=O)cc1COC(=O)CCNS(=O)(=O)c1ccc(C(C)=O)cc1 | -1.69% (inactive) | –
CCOC(=O)C1CCN(c2nc(N)c3c(N)nc(SCC(=O)O)cc3c2C#N)CC1 | 17.8% (inactive) | –
O=[N+]([O-])c1ccc2c(c1N1CCCCC1)=NC1(CCCCC1)[N+]=2[O-] | -22% (inactive) | –
Cc1nc(SCC(=O)N2CCOCC2)c2ccsc2n1 | -16.8% (inactive) | –
C=CCc1ccc(OCCN2CCc3ccccc3C2)c(OC)c1 | -23.3% (inactive) | –
CCN(CC)CCCCN1c2ccccc2Sc2ccccc21 | – | 6.81 µM (active)
CCOC(=O)c1c(NC(=O)/C=C/C(=O)O)sc(C)c1-c1ccc(C(C)(C)C)cc1 | -30% (inactive) | –
COc1cc(CNc2ccc(N3CCCCC3)cc2)ccc1OCC(=O)NC(C)(C)C | – | 4.51 µM (active)
Cc1coc2c(O)cc3c(c12)OC1(N2CCCCC2)C(=O)NCCCC31 (stereo unspecified) | -156% (inactive) | –
CNc1nc(C)nc(-n2nc(C)cc2C)n1 | 15.3% (inactive) | –
CCc1nc(SCC(=O)Nc2ccc(N(C)C)cc2)n[nH]1 | – | 6.73 µM (active)
Cc1ccccc1NS(=O)(=O)c1cc(C(=O)NCCC2=CCCCC2)ccc1C | -5.52% (inactive) | –
N=C1/C(=C/c2ccc(Br)o2)C(=O)N=C2SC(CC(=O)N3CCCC3)=NN12 | -27.2% (inactive) | –
NC(=O)c1ccc(N2CCN(c3ccc(O)cc3)CC2)c([N+](=O)[O-])c1 | – | 7.83 µM (active)
Cc1cc(SCC(=O)N/N=C/c2ccc(O)c(O)c2)nc2ccccc12 | – | 5.75 µM (active)
C[C@H](CCC(=O)O)[C@H]1CC[C@H]2[C@@H]3CC[C@@H]4C[C@H](O)CC[C@]4(C)[C@H]3CC[C@]12C | -14.9% (inactive) | –
O=C1Nc2ccccc2/C1=N\N=C\c1ccc(O)c(O)c1 | – | 8.1 µM (active)
CCOC(=O)N1CCN(C(=O)c2ccc3c(SCC(=O)O)c4c(nc3c2)CCCC4)CC1 | -5.78% (inactive) | –

SMILES | inhibition | IC50
CC(/C=N/n1c(-c2ccncc2)n[nH]c1=S)=C\c1ccco1 | – | 44.3 µM (active)
Cc1ccsc1C=Nc1ccc(O)cc1 | – | 5.76 µM (active)
O=C(Nc1ccc(O)cc1)/C(=C\c1cccs1)NC(=O)c1ccccc1 | – | 8.43 µM (active)
O=C(O)CN1C(=O)/C(=C\C(Br)=C\c2ccccc2)SC1=S | 25.4% (inactive) | –
CCOc1cc(CNc2ccc(N3CCN(C(C)=O)CC3)cc2)cc(Br)c1OC | – | 5.42 µM (active)
COc1ccc(N2CSC3=C(C#N)C(c4cc(OC)ccc4OC)CC(=O)N3C2)c(OC)c1 (stereo unspecified) | – | 9.09 µM (active)
CCN(CC)c1ccc(NC(=S)NC(=O)C2CCC2)cc1 | – | 7.07 µM (active)
COc1ccc(S(=O)(=O)N2CCN(CC(=O)Nc3cccc(OC)c3)CC2)cc1 | 27.5% (inactive) | –
Nc1nc(-c2cccs2)c(NC(=O)c2ccccc2)s1 | – | 10.4 µM (active)
Cc1ccc(-c2nnc(Nc3ccc(O)cc3)c3ccccc23)cc1S(=O)(=O)NCCO | – | 5.63 µM (active)
COc1ccc(N2CCC(CNC(=S)Nc3ccc(C)cc3C)C2)cc1 (stereo unspecified) | – | 10.7 µM (active)
Cc1ccc(OCCC(=O)N2CCN(c3ccc(O)cc3)CC2)cc1 | – | 4.43 µM (active)
CCCCN1Cc2c(nc3cc(-c4ccco4)[nH]n3c2=O)C1=O | – | 9.07 µM (active)
O=S(=O)(Nc1c(S(=O)(=O)c2ccccc2)c2nc3ccccc3nc2n1C1CCCCC1)c1ccccc1 | -19.5% (inactive) | –
Cc1ccc(S(=O)(=O)Nc2c(O)ccc3ccccc23)cc1 | – | 70.6 µM (active)
O=S(=O)(c1cccs1)N1CN(CC2CCCO2)c2nc3ccccc3nc21 (stereo unspecified) | 12.7% (inactive) | –
Cc1ccc(C)c(S(=O)(=O)N2CCCCC2CCNC(=O)C(=O)NCc2ccco2)c1 (stereo unspecified) | -0.3% (inactive) | –
COc1cc(C2NC(=S)NC(C)=C2C(=O)Nc2cc(C)cc(C)c2)ccc1O (stereo unspecified) | 23.4% [at 50 µM] (inactive) | –
CS(=O)(=O)c1ccc(NC(=O)CCN2C(=O)C3CCCCC3C2=O)cc1 (stereo unspecified) | -26.7% (inactive) | –
COC(=O)C1=C(C)N(Cc2ccccc2)C(=NCCCCO)N[C@H]1c1ccccc1 | 25.4% (inactive) | –
CCCC[C@@H]1CN=C(N)N1CCc1cc(C(F)(F)F)cc(C(F)(F)F)c1 | 16.9% (inactive) | –
O=C1CCCC2=C1Sc1ccccc1N2 | – | 7.55 µM (active)
CN1CCC/C1=C/C=C1\SC(=S)NC1=O | – | 7.5 µM (active)
CN(C)c1ccc(NC(=O)CSc2nnc(-c3cnccn3)n2C)cc1 | – | 7.11 µM (active)

SMILES | inhibition | IC50
CCOc1ccccc1NC(=S)N1CCN(c2ccc(O)cc2)CC1 | – | 6.75 µM (active)
CC(C)OCCCNC1=C(Cl)C(=O)c2ccccc2C1=O | -6.77% (inactive) | –
C=CCOc1ccc(C2NC(=S)NC(c3ccccc3)=C2C(C)=O)cc1OC (stereo unspecified) | 18.3% [at 50 µM] (inactive) | –
COc1ccc2c(c1)c(C(=O)N/N=C/c1ccc(O)c(O)c1)c(C)n2C | – | 14.6 µM (active)
O=C1NC(=S)S/C1=C\c1ccc(SCc2ccccc2)o1 | 28.9% (inactive) | –
COc1ccccc1C(NC(C)=O)c1c(O)ccc2ccc(O)cc12 (stereo unspecified) | 0.8% [at 50 µM] (inactive) | –
Cc1cc(C)c2c(c1)NC(C(=O)O)C1CC=CC21 (stereo unspecified) | 9.1% (inactive) | –
O=C(O)CC(C(=O)O)N1C(=O)/C(=C/C=C/c2ccco2)SC1=S (stereo unspecified) | -2.02% (inactive) | –
CCOc1cc(/C=C2/NC(=O)N(CC(=O)OC)C2=O)ccc1O | – | 5.19 µM (active)
CNC[C@@H](C)NC[C@@H](Cc1ccccc1)NCCc1ccccc1 | 2.97% (inactive) | –
COc1ccc(C2CC(=O)C(C(c3ccc(O)cc3)C3C(=O)CC(c4ccc(OC)cc4)CC3=O)C(=O)C2)cc1 (stereo unspecified) | 1.91% (inactive) | –
CCN(C(=O)CN1CCN(c2ccc(O)cc2)CC1)c1c(N)n(Cc2ccccc2)c(=O)[nH]c1=O | – | 4.79 µM (active)
Oc1ccc(/C=C/c2cc(O)cc(O)c2)cc1 | – | 11.3 µM (active)
C=CCNC(=S)Nc1ccc(N(C)C)cc1 | – | 1.99 µM (active)
N=C1/C(=C\c2coc3ccc(O)cc3c2=O)C(=O)N=C2SC=CN12 | – | 84.9 µM (active)
CCn1c(SCC(=O)c2ccc(O)c(O)c2)nnc1-c1ccc(C)cc1 | – | 6.52 µM (active)
CN(C)Cc1cc(O)c(CN(C)C)cc1O | -314% (inactive) | –
COc1cc(/C=C(\C#N)c2nc3ccccc3n2C)cc(OC)c1O | – | 6.31 µM (active)
Nc1ccc(Nc2nc3ccccc3[nH]2)cc1 | – | 6.24 µM (active)
CCOC(=O)Cn1cc(C#N)c(=O)[nH]c1=O | -7.22% (inactive) | –
CN1C(=O)/C(=C/c2ccc(-c3ccccc3[N+](=O)[O-])o2)SC1=Nc1ccc(Cl)c(C(=O)O)c1 | – | 92.5 µM (active)
CN(C)c1nc(NCc2ccccc2)nc(N/N=C/c2ccc(Cl)cc2Cl)n1 | -30.1% (inactive) | –
CC(=O)N(C1=C(Cl)C(=O)c2ccccc2C1=O)c1ccc(C(=O)O)cc1 | 13.6% [at 50 µM] (inactive) | –
COc1cc(/C=N/n2c(-c3n[nH]c4c3CCC4)n[nH]c2=S)ccc1O | – | 5.13 µM (active)

SMILES | inhibition | IC50
O=C1NN(c2ccccc2)C(=O)/C1=C/c1ccc(-c2cccc(C(=O)O)c2)o1 | – | 14.1 µM (active)
O=c1oc2ccccc2c2oc3cc(O)c(O)cc3c12 | – | 8.13 µM (active)
COc1ccc(OC)c(C2C(C(=O)c3ccc(C)o3)=C(O)C(=O)N2CCN2CCOCC2)c1 (stereo unspecified) | -6.16% (inactive) | –
Oc1ccc(/C=N/Nc2ccc(Cl)nn2)cc1O | – | 8.65 µM (active)
O=c1[nH]c(/C=C\c2ccc(O)c(O)c2)nc(O)c1[N+](=O)[O-] | – | 5.5 µM (active)
CCCCC1(C)OC(=O)C(=Cc2ccc(-c3ccc(Cl)c(C(=O)O)c3)o2)C(=O)O1 (stereo unspecified) | 18.5% [at 50 µM] (inactive) | –
CCOC(=O)NNc1ccc2nonc2c1[N+](=O)[O-] | 10.1% (inactive) | –
CCOc1ccc(NCc2nnc(SCC(=O)Nc3cc(C)on3)n2-c2ccc(OC)cc2)cc1 | – | 13.5 µM (active)
CN(C)c1ccc(CNc2ccc3c(c2)ncn3C)cc1 | – | 13.5 µM (active)
COc1cc(/C=N/N2C(=O)C3C4C=CC(CC4)C3C2=O)ccc1O (stereo unspecified) | – | 5.67 µM (active)
N#C/C(=C\c1ccc(O)c(O)c1)C(=O)c1ccc(O)c(O)c1 | – | 3.24 µM (active)
NC(=O)c1ccsc1NC(=O)C1CCN(S(=O)(=O)c2cccs2)CC1 | 2.13% (inactive) | –
CCc1cc2c(Nc3ccc(O)cc3)nc(C)nc2s1 | – | 4.69 µM (active)
CC(=O)Nc1ccc(NC(=O)C(C)N2CCN(S(=O)(=O)c3ccc(C)cc3)CC2)cc1 (stereo unspecified) | -33.8% (inactive) | –
CNc1nc(-c2ccccc2)[n+](-c2ccc(C)cc2)s1 | – | 18.6 µM (active)
CC(/C=N/n1c(-c2n[nH]c3c2CCC3)n[nH]c1=S)=C\c1ccco1 | – | 49 µM (active)
O=C(OC1CCCCC1=O)c1cc(=O)c2ccccc2o1 (stereo unspecified) | -12.4% (inactive) | –
CN(C)c1ccc(NS(=O)(=O)c2cccc(Cl)c2)cc1 | – | 13 µM (active)
Cc1nn(CC(=O)Nc2ccc(N(C)C)cc2)c(C)c1[N+](=O)[O-] | – | 5.17 µM (active)
COc1ccc(N2CCC(CNC(=S)Nc3c(C)cc(C)cc3C)C2)cc1 (stereo unspecified) | – | 12.1 µM (active)
Cc1cc(NC(=O)CN2CCN(c3ccc(O)cc3)CC2)no1 | – | 4.08 µM (active)
COc1cc(NC(=O)COc2ccccc2C)ccc1NC(=O)c1ccco1 | -3.52% (inactive) | –
COC(=O)/C=C/c1ccc(OC(=O)OC)c(OC(=O)OC)c1 | – | 8.79 µM (active)
COc1cc(/C=C2/C(=N)N3C(=NC2=O)SN=C3S(=O)(=O)C(C)C)ccc1OS(=O)(=O)c1ccccc1 | -14.3% (inactive) | –

From PubChem BioAssay AID2501 (Southern Research Specialized Biocontainment Screening …, 2010)
